Laboratory results taken from PubChem BioAssay (EPA / NIEHS).
Results filed as inconclusive are left out. The source made the active and inactive calls. The calls were made as follows, unless noted: active = hit-call score of the fitted dose curve at least 0.9, where 1 is the maximum; inconclusive = response in the unintended direction; inactive = score below 0.9.

How the values were obtained:
[1] = molecular target: human RAR-related Orphan Receptor gamma (RORg), RORC (gene 6097) (UniProt P51449); test: ATG_RORg_TRANS: Attagene TRANS-FACTORIAL HepG2 Assay for human RAR-related Orphan Receptor gamma (RORg) (AID 2283011)
Chain of human RAR-related Orphan Receptor gamma (RORg), RORC (gene 6097) (P51449 whole entry, looked up, the tested form may be a part): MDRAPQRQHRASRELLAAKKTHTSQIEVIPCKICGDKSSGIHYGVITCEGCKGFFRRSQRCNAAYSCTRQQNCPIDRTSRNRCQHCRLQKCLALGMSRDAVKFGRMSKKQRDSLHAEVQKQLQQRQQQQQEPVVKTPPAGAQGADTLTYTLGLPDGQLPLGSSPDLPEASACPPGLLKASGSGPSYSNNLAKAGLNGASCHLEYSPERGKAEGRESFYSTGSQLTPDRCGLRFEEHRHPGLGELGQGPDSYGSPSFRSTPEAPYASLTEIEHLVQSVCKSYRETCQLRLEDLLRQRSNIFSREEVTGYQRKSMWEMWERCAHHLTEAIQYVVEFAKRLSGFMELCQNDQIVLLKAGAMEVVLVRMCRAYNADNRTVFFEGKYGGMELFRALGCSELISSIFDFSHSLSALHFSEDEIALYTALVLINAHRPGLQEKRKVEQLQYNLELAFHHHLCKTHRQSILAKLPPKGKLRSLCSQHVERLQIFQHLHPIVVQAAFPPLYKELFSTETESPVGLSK
Method in brief: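 First, HepG2 liver cells were transfected with GAL4-UAS-driven reporter constructs and the RORg-Gal4 fusion. Next, they were treated with chemical for 24 h. Finally, reporter mRNA was quantified by RT-PCR and capillary electrophoresis, with upward activity fitted against DMSO.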

[2] = read-out: E-selectin (Homo sapiens) (UniProt P16581); test: BSK_3C_Eselectin: BioMAP Diversity Plus: 3C Assay for Eselectin Biomarker Activity (AID 2283015; active = hit-call score of the fitted dose curve at least 0.9, where 1 is the maximum; inactive = score below 0.9;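 also: cell surface E-selectin protein quantified by ELISA 24 h after dosing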); settings: primary human endothelial cells (HUVEC); actives raise or lower the signal
Method in brief: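 ELISA read-out of E-selectin on endothelial monolayers after 24 h chemical treatment. Human umbilical vein primary cells served as the system, with DMSO defining baseline activity for bidirectional fitting.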

[3] = read-out: Interleukin-1 alpha (IL1a), IL1A (gene 3552); test: BSK_BE3C_IL1a: BioMAP Diversity Plus: BE3C Assay for Interleukin-1 alpha (IL1a) Biomarker Activity (AID 2283016; active = hit-call score of the fitted dose curve at least 0.9, where 1 is the maximum; inactive = score below 0.9); settings: primary human bronchial epithelial cells; actives raise or lower the signal
Method in brief: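 IL-1a measured by ELISA after 24 h treatment of human primary bronchial epithelial cells, with gain or loss of signal fitted versus DMSO. Parallel cultures stained with SRB gauge overt cytotoxicity.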

[4] = read-out: Monocyte Chemoattractant Protein-1 (MCP1), CCL2 (gene 6347); test: BSK_3C_MCP1: BioMAP Diversity Plus: 3C Assay for Monocyte Chemoattractant Protein-1 (MCP1) Biomarker Activity (AID 2283017; active = hit-call score of the fitted dose curve at least 0.9, where 1 is the maximum; inactive = score below 0.9); settings: primary human endothelial cells (HUVEC); actives raise or lower the signal
Method in brief: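 ELISA read-out of MCP-1 from human umbilical vein endothelial cell cultures harvested 24 h post-dosing. Gain or loss of signal was fitted relative to DMSO.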

[5] = read-out: Monocyte Chemoattractant Protein-1 (MCP1), CCL2 (gene 6347); test: BSK_4H_MCP1: BioMAP Diversity Plus: 4H Assay for Monocyte Chemoattractant Protein-1 (MCP1) Biomarker Activity (AID 2283018; active = hit-call score of the fitted dose curve at least 0.9, where 1 is the maximum; inactive = score below 0.9); settings: primary human endothelial cells (HUVEC); actives raise or lower the signal
Method in brief: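 ELISA of MCP-1 (CCL2) 24 h after chemical dosing of HUVEC in the BioMAP 4H system. Gain or loss versus DMSO fitted; parallel SRB staining (560 nm) tracked overt cytotoxicity.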

[6] = read-out: Human Leukocyte Antigen - DR isotype (HLADR), HLA-DRA (gene 3122); test: BSK_3C_HLADR: BioMAP Diversity Plus: 3C Assay for Human Leukocyte Antigen - DR isotype (HLADR) Biomarker Activity (AID 2283019; active = hit-call score of the fitted dose curve at least 0.9, where 1 is the maximum; inactive = score below 0.9;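 also: ELISA of cell-surface HLA-DR on HUVEC 24 h after dosing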); settings: primary human endothelial cells (HUVEC); actives raise or lower the signal
Method in brief: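 ELISA readout of surface HLA-DR on human umbilical vein endothelium, taken 24 h after chemical treatment. Gain- and loss-of-signal were both fitted relative to DMSO.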

[7] = read-out: Interleukin-8 (IL8), CXCL8 (gene 3576); test: BSK_3C_IL8: BioMAP Diversity Plus: 3C Assay for Interleukin-8 (IL8) Biomarker Activity (AID 2283020; active = hit-call score of the fitted dose curve at least 0.9, where 1 is the maximum; inactive = score below 0.9); settings: primary human endothelial cells (HUVEC); actives raise or lower the signal
Method in brief: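 IL-8 was measured by ELISA in HUVEC cultures 24 h after chemical dosing, with gain or loss of signal fitted relative to DMSO. Parallel SRB total-protein staining tracked overt cytotoxicity.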

[8] = molecular target: Retinoic acid receptor RXR-alpha (Homo sapiens) (UniProt P19793); test: ATG_RXRa_TRANS: Attagene TRANS-FACTORIAL HepG2 Assay for human Retinoid X Receptor alpha (RXRa) (AID 2283012)
Chain of Retinoic acid receptor RXR-alpha (Homo sapiens) (P19793 whole entry, looked up, the tested form may be a part): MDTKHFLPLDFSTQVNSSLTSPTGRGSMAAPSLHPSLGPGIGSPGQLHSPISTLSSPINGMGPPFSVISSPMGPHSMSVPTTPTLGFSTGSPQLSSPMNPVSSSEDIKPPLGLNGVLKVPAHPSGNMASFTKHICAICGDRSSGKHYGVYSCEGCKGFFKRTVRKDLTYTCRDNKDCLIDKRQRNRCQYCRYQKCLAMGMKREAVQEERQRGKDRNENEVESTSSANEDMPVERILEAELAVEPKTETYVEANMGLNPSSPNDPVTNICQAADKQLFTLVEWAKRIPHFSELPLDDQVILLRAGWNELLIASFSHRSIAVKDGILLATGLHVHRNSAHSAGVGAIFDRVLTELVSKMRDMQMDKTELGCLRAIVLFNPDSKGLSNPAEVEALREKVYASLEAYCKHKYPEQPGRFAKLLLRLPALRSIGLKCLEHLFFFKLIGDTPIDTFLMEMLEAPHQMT
Method in brief: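 TRANS format reporting activity of exogenous RXRa-Gal4 chimera in transiently transfected HepG2, 24 h exposure. Reporter transcripts quantified by RT-PCR with capillary electrophoresis, with gain of signal scored relative to DMSO.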

[9] = molecular target: human Retinoid X Receptor beta (RXRb), RXRB (gene 6257) (UniProt P28702); test: ATG_RXRb_TRANS: Attagene TRANS-FACTORIAL HepG2 Assay for human Retinoid X Receptor beta (RXRb) (AID 2283013)
Chain of human Retinoid X Receptor beta (RXRb), RXRB (gene 6257) (P28702 whole entry, looked up, the tested form may be a part): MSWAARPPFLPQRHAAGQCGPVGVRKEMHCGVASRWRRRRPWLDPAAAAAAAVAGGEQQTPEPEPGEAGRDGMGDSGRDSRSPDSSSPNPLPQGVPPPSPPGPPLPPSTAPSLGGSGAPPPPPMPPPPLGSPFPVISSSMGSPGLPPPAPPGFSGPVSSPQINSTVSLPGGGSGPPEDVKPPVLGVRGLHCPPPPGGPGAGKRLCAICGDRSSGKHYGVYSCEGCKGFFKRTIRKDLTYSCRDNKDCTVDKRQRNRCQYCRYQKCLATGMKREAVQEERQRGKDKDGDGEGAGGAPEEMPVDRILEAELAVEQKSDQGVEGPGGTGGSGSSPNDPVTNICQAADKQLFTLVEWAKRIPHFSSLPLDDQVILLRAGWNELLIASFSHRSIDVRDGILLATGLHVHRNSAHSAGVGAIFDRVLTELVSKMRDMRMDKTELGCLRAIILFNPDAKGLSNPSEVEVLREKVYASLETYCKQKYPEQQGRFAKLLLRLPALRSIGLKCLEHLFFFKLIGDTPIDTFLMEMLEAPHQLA
Method in brief: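 Readout is reporter transcript induction after 24 h dosing. It is measured by RT-PCR of total RNA followed by fluorescent capillary electrophoresis. HepG2 liver cells carry transfected multiple reporter units driven by an exogenous RXRb-Gal4 fusion; activity is relative to DMSO.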

[10] = molecular target: human Thyroid Receptor alpha (THRa1), THRA (gene 7067) (UniProt P10827); test: ATG_THRa1_TRANS: Attagene TRANS-FACTORIAL HepG2 Assay for human Thyroid Receptor alpha (THRa1) (AID 2283014)
Chain of human Thyroid Receptor alpha (THRa1), THRA (gene 7067) (P10827 whole entry, looked up, the tested form may be a part): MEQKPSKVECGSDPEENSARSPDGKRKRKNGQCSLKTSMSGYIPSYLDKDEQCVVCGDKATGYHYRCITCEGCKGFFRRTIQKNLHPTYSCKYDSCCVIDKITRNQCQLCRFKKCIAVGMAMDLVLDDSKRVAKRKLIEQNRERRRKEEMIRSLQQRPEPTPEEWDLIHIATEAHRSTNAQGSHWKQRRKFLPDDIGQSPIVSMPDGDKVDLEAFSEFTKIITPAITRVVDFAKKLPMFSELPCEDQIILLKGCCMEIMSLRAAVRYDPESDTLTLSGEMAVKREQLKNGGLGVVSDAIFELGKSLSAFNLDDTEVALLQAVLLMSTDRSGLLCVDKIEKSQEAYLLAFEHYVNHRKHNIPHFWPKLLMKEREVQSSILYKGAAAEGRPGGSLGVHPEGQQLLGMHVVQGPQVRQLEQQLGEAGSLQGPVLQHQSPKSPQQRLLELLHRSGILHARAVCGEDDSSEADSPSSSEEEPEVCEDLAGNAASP
Method in brief: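 Reporter transcript induction, read by capillary electrophoresis of 6-FAM-labelled RT-PCR products, reflects activity of a transfected THRa1-Gal4 fusion in HepG2 liver cells. Cells were dosed for 24 h; activity was fitted in the positive direction against DMSO.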

Chain of E-selectin (Homo sapiens) (P16581 whole entry, looked up): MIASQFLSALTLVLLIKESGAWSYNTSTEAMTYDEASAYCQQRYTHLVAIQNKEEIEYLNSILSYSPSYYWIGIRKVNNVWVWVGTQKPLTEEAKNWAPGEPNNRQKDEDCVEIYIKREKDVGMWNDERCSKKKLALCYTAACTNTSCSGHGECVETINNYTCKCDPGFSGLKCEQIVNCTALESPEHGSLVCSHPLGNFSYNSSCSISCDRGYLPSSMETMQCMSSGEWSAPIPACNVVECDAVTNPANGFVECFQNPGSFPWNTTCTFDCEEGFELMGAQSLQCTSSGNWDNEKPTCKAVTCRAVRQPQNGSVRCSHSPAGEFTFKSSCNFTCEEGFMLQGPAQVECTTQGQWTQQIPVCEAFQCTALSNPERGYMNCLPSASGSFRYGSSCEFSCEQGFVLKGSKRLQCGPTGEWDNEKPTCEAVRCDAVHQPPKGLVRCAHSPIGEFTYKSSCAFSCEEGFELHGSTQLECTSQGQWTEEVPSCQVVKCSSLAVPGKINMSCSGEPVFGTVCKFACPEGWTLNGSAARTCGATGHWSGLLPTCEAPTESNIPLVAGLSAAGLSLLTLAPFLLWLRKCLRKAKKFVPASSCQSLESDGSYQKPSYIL

CS(=O)(=O)OCCCCOS(C)(=O)=O
outcome [1]: inactive
outcome [2]: inactive
outcome [3]: inactive
outcome [4]: inactive
outcome [5]: inactive
outcome [6]: inactive
outcome [7]: inactive

CCC1(C)NC(=O)NC1=O (stereo not given)
outcome [8]: inactive

CCCCC1CCC(O)CC1 (stereo not given)
outcome [8]: inactive
outcome [9]: inactive

CCC(Cl)C(Cl)C(Cl)CC(Cl)C(Cl)C(C)Cl (stereo not given)
outcome [8]: inactive
AC50 [9]: 16.4 µM (active)
outcome [10]: inactive

NCCNc1cccc2ccccc12
outcome [8]: inactive
outcome [9]: inactive

CCCCC(CC)(CO)CO
outcome [8]: inactive
outcome [9]: inactive

N#Cc1ccc(CC(=O)c2cccc(C(F)(F)F)c2)cc1
AC50 [8]: 26.4 µM (active)
AC50 [9]: 5.99 µM (active)

Cc1ccc2c(c1)C(=O)OC2=O
outcome [8]: inactive
outcome [9]: inactive

CCCC(=O)C(CC)Sc1ccoc1C (stereo not given)
outcome [8]: inactive
AC50 [9]: 46.1 µM (active)
outcome [10]: inactive

C1CCOC1
outcome [8]: inactive
outcome [9]: inactive

Cc1ccc(C)o1
outcome [8]: inactive
outcome [9]: inactive

N[C@@H](Cc1cc(I)c(Oc2cc(I)c(O)c(I)c2)c(I)c1)C(=O)O
outcome [8]: inactive
AC50 [9]: 69 µM (active)

CCCOC(=O)c1c(Cl)c(Cl)c(Cl)c(Cl)c1C(=O)OCCC
outcome [8]: inactive
AC50 [9]: 10.6 µM (active)

COc1ccc(CCO)cc1
outcome [8]: inactive
outcome [9]: inactive
outcome [10]: inactive

CCc1cc(C(C)(C)C)c(O)c(C(C)(C)C)c1
AC50 [8]: 11.3 µM (active)
AC50 [9]: 0.325 µM (active)

O=C(Nc1ccc2c(c1)Cc1ccccc1-2)C(F)(F)F
outcome [8]: inactive
outcome [9]: inactive
outcome [10]: inactive
